ChEMBL document CHEMBL3988442, “University of Dundee, Small-Polar-MMV Screening Library” (2021)
For some assays here: Potency and affinity values are given separately.

Tests used:
Set-up in all cases: scale not given: direction of the effect not stated beside the values
[1] = target: Protein translocase subunit SecA (Escherichia coli (strain K12)) (UniProt P10408); test: Assay to Identify E. coli SecA ATPase Inhibitors; format: functional; conditions: 30 µM
[2] = target: T1, Ubiquitin-activating enzyme e1, putative (Leishmania donovani (strain BPK282A1)) (UniProt E9BSI1); test: Leishmania donovani Ubiquitin Activating Enzyme (LdE1); format: functional; conditions: 30 µM
T1 sequence (whole entry): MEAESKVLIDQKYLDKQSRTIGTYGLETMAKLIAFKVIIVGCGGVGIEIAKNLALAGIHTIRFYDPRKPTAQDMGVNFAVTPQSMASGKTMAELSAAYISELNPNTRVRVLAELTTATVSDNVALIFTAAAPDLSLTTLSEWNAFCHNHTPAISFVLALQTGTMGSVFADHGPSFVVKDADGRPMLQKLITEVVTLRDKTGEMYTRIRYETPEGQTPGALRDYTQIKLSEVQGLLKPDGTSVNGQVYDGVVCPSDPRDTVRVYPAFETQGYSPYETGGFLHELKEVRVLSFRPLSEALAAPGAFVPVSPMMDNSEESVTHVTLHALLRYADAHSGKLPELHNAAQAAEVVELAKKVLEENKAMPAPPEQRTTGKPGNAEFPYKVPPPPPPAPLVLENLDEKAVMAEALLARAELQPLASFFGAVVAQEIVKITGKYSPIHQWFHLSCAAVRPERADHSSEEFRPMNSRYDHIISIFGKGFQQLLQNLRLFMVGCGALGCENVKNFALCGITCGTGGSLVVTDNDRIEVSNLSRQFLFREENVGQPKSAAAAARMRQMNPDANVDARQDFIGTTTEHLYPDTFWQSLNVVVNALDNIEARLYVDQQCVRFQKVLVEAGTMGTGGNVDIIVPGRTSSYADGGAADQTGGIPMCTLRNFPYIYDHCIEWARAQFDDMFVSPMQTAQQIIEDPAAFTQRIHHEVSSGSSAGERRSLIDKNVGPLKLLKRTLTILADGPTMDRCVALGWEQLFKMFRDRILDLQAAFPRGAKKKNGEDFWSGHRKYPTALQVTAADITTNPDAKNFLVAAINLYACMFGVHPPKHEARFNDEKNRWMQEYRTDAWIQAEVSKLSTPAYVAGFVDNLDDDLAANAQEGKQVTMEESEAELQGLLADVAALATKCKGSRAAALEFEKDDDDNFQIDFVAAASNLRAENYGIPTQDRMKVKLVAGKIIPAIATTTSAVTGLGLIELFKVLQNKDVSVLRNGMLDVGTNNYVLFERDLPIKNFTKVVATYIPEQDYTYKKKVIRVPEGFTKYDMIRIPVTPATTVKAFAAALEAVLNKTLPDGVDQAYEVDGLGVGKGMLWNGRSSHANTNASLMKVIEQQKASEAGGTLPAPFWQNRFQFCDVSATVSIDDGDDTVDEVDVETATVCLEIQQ

[3] = target: AMP-activated protein kinase, AMPK (Homo sapiens) (UniProt P54646+O43741+P54619+Q9UGJ0+Q9Y478+Q13131+Q9UGI9); test: AMP-dependent Kinase enzyme assay. An in vitro enzyme assay that detects ADP turnover that is directly proportional to AMPK activity. This uses naive AMPK that is activated during the assay with MK-8722; format: functional; conditions: 30 µM
[4] = target: Sialic acid-binding Ig-like lectin 9 (Homo sapiens) (UniProt Q9Y336); test: Hs-Siglec9 ALPHAscreen SOP 20170721; conditions: 10 µM
[5] = system: Trypanosoma cruzi; test: Trypanosoma cruzi phosphomannomutase and mannose-1-phosphate guanylyltransferase assay; format: functional; conditions: 10 µM
[6] = target: T2, Arginase-2, mitochondrial (Homo sapiens) (UniProt P78540); test: in vitro enzyme assay to detect the production of urea directly proportional to the activity of Arginase II; format: functional; conditions: 33.3 µM; also: in the data most compounds retested in dose-response had high values
T2 sequence (whole entry): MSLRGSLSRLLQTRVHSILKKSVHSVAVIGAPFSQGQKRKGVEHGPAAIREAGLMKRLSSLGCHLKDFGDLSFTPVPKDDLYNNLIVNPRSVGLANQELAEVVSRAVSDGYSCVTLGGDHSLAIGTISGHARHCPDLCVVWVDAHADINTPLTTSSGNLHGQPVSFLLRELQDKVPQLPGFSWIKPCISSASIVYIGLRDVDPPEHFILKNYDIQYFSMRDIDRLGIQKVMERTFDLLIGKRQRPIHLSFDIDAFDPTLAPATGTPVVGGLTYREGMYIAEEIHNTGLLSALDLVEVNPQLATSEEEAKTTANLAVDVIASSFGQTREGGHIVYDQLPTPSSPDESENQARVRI

[7] = target: T3, Proteasome subunit beta (Trypanosoma cruzi) (UniProt O96673); test: Trypanosoma cruzi proteasome chymotrypsin-like activity (TcProtChymo) assay.; also: in the data most compounds retested in dose-response had high values; format: functional; conditions: 9.37 µM
T3 sequence (whole entry): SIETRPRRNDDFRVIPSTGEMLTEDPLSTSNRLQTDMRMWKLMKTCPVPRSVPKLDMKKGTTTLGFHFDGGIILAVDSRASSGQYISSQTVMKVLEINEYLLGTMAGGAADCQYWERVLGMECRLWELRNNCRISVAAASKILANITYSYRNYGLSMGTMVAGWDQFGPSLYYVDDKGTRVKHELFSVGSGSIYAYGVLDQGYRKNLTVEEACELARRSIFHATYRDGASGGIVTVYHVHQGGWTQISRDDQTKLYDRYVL

[8] = organism: Homo sapiens; test: To identify inhibition of the IFN signalling (Jak-Stat) pathway via expression of an eGFP reporter gene under the control of an IFN-stimulated response element (ISRE) containing MxA promoter.; format: functional; conditions: 30 µM
[9] = target: T4, Tyrosyl-tRNA synthetase, putative (Trypanosoma cruzi (strain CL Brener)) (UniProt Q4DSP6); test: Trypanosoma cruzi tyrosyl tRNA synthetase (TcYRS) _High Tyrosine SOP; format: functional; conditions: 30 µM; also: in the data most compounds retested in dose-response had high values
T4 sequence (whole entry): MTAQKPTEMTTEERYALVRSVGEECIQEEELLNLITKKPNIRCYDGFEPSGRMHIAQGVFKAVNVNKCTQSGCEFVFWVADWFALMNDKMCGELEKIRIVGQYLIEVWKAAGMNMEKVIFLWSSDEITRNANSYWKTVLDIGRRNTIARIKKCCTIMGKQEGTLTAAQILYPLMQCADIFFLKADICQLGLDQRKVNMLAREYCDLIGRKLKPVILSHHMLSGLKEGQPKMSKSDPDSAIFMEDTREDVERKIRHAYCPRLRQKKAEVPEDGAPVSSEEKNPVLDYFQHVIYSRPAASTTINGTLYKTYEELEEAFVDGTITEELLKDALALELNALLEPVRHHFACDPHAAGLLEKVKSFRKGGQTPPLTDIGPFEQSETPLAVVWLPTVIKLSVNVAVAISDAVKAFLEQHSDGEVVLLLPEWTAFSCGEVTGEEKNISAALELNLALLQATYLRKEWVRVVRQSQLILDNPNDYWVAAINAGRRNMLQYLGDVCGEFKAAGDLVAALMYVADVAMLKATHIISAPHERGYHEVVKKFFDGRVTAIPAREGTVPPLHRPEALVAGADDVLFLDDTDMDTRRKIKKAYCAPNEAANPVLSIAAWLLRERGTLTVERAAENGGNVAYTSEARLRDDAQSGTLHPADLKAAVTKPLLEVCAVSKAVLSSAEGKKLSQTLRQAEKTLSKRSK

[10] = target: T4, Tyrosyl-tRNA synthetase, putative (Trypanosoma cruzi (strain CL Brener)); test: Trypanosoma cruzi tyrosyl tRNA synthetase (TcYRS) SOP; format: functional; conditions: 30 µM
[11] = target: Chromo domain-containing protein 1 (Saccharomyces cerevisiae (strain ATCC 204508 / S288c) (Baker's yeast)) (UniProt P32657); test: ScCHD-1 Enzyme Inhibition Assay; format: functional; conditions: 30 µM; also: in the data most compounds retested in dose-response had high values
Chromo domain-containing protein 1 (Saccharomyces cerevisiae (strain ATCC 204508 / S288c) (Baker's yeast)), sequence (P32657 whole entry, the tested form may be a part): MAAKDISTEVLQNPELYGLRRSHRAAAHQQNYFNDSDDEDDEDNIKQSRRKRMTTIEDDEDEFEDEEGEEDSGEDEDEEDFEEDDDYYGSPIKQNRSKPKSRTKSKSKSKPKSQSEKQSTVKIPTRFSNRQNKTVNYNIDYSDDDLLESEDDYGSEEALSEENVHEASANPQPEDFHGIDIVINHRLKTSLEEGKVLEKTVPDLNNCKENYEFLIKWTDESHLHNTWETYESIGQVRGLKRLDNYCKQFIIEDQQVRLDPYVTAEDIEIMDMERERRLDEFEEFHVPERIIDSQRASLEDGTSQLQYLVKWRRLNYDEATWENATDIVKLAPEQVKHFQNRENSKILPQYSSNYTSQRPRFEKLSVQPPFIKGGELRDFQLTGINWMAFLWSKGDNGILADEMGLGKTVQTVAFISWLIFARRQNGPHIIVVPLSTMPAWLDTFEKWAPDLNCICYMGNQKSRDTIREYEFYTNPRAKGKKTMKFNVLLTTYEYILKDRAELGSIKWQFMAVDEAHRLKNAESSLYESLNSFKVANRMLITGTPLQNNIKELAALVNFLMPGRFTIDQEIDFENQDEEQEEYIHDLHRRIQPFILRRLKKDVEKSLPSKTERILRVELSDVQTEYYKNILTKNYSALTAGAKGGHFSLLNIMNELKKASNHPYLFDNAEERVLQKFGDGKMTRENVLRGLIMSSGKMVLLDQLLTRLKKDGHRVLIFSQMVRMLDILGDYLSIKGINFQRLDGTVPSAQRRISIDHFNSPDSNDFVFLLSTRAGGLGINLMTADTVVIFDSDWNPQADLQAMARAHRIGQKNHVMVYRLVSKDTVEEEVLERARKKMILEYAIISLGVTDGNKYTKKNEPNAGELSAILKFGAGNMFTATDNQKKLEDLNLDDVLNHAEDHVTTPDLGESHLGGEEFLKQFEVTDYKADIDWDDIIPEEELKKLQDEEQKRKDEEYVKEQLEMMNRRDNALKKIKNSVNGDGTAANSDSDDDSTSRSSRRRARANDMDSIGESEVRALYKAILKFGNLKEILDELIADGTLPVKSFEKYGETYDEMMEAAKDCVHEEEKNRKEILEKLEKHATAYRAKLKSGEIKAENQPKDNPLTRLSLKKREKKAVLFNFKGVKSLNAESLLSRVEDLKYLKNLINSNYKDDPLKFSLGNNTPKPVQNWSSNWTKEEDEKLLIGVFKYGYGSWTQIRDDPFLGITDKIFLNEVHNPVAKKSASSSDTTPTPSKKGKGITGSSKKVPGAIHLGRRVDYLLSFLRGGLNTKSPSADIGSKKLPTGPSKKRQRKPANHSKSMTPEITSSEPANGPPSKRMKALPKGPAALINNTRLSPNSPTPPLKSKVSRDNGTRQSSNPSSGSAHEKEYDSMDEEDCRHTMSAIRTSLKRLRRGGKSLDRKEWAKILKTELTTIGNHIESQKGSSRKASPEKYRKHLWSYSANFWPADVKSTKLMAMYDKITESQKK

Sialic acid-binding Ig-like lectin 9 (Homo sapiens), sequence (Q9Y336 whole entry): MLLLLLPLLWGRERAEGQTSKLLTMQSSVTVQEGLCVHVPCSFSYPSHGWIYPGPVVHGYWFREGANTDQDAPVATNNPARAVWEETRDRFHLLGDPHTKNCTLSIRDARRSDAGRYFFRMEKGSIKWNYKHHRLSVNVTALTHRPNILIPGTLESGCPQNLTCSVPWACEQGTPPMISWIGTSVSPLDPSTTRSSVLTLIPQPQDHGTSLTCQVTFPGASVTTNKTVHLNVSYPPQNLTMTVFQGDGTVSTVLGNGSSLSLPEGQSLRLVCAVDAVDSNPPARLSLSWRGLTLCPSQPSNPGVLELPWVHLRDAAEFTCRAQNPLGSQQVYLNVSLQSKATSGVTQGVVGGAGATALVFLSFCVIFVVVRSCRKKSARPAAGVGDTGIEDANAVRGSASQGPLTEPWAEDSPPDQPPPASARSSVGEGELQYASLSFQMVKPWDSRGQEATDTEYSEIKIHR
Protein translocase subunit SecA (Escherichia coli (strain K12)), sequence (P10408 whole entry): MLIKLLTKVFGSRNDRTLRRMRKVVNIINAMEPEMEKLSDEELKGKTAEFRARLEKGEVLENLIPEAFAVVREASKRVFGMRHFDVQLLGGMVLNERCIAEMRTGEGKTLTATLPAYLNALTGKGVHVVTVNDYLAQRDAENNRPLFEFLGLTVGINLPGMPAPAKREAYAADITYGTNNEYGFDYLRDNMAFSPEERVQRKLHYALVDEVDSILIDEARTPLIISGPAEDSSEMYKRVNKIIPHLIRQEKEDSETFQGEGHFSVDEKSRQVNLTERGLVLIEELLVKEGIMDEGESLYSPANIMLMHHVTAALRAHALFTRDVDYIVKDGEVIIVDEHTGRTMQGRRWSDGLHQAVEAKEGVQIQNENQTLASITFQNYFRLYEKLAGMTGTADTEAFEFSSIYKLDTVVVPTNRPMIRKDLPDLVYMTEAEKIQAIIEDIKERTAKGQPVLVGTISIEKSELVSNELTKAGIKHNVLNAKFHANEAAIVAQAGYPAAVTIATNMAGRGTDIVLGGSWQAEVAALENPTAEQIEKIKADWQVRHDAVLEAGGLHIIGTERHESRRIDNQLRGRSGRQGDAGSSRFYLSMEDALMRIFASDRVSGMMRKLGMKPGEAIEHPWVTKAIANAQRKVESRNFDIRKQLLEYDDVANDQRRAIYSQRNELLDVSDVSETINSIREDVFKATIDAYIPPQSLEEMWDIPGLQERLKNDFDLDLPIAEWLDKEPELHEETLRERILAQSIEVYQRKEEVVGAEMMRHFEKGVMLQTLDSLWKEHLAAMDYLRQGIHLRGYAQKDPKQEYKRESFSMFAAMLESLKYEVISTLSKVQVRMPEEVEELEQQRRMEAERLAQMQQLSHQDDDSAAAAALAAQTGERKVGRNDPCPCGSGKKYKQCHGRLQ

SMILES	Percent Effect [1] [%]	Percent Effect [2] [%]	Percent Effect [3] [%]	Percent Effect [4] [%]	Percent Effect [5] [%]	Percent Effect [6] [%]	Percent Effect [7] [%]	Percent Effect [8] [%]	Percent Effect [9] [%]	Percent Effect [10] [%]	Percent Effect [11] [%]
CCN(CC)Cc1ccc(C(=O)N2CCCCC2Cn2cccn2)o1 (configuration not stated)	-1.67	-5.41	0.822	4.06	-0.0929	-1.29	3.23	2.84	0	1.22	0.882
CC(C)c1nn(C)c(N(C)C)c1CNCc1ccc2c(c1)OCO2	-3	7.89	-15.5	1.82	-7	2.16	-2.45	-9	-0.493	11.1	0.321
CN(Cc1ccc2c(c1)OCCO2)C(=O)NCCc1cnn(C)c1	-2.93	18.9	-2.51	14.3	-10.3	0.554	14.5	18	2.97	-1.22	-6.78
OCCn1cc(CN2CCN(CCOc3ccccc3F)CC2)cn1	-9.62	0	7.1	3.17	-5.48	2.03	4.49	11.7	-2.97	-8.54	11.3
O=C(CCOc1cccc(F)c1)N1CCCC(n2cncn2)C1 (configuration not stated)	-2.79	1.27	7.42	3.23	-1.95	4.95	6	2.52	2.08	7.59	-10.2
Cn1cccc1C(=O)N1CCc2ncnc(N3CCCC3)c2CC1	-4.32	5.33	8.28	2.39	4.13	-4.43	-0.264	8.45	5.32	11.5	-2.07
Cc1ccc(CC(=O)N2CCOC(c3nc(C(C)(C)C)n[nH]3)C2)cn1 (configuration not stated)	-3.58	12.5	-9.66	13.3	4.76	-0.442	7.72	2.71	3.16	5.13	-2.81
Cc1cc(N2CCCN(C(=O)Cc3csc(C)n3)CC2)ccn1	0.872	5.41	0.202	-1.96	-2.7	4.76	20.2	9.24	2.65	9.76	-3.36
CN(C(=O)c1cccc(C(=O)NS(C)(=O)=O)c1)c1ccccc1	-5.66	15.6	1.54	14.7	6.98	-24.8	16.5	4.53	6.45	13.6	-2.26
CCC1CN(CC(=O)Nc2sccc2C#N)CCO1 (configuration not stated)	-4.43	-13.2	-2.5	2.86	0.376	0	8.19	-2.35	4.41	9.76	-9.42
CC(OCC(F)(F)F)C(=O)N1CCCCC1 (configuration not stated)	-5.31	0	-0.316	-2.51	-0.783	-2.27	-1.77	19.4	1.07	2.5	0.868
Cc1cc(C)c(CNC(=O)NCC2CCCO2)c(=O)[nH]1 (configuration not stated)	-9.94	2.63	3.27	0.242	-5.64	-2.3	-2.17	19.5	-3.43	-2.44	2.35
COc1ccc(C(=O)NS(=O)(=O)c2ccc(C#N)cc2C(F)(F)F)cc1	-1.41	-10.8	20.6	0.998	0.472	6.41	-3.06	11.2	-2.46	-1.24	-2.1
O=C(CN1CCOC(Cn2cccn2)C1)NCCc1ccc(F)cc1 (configuration not stated)	-2.6	2.7	-6.61	-1.28	-3.25	-0.554	7.18	5.31	-0.99	1.22	13.8
CC(C)NC(=O)[C@@H]1C[C@H](N)CN1C(=O)c1cc2c([nH]c1=O)CCCC2	-2.48	6.94	-2.43	-9.13	-1.46	1.77	17.7	3.48	4.21	7.69	-3.08
Cc1[nH]ccc1C(=O)Nc1cccc(CN2CCC(O)CC2)c1	0.333	10.5	-2.05	-6.23	-5.36	-2.37	16.2	8.85	1.06	10.4	-3.89
Cc1cc(C2CCCN(CCc3ccccn3)C2)n[nH]1 (configuration not stated)	-4.83	2.53	-4	3.7	9.73	1.14	-1.23	-3.32	-7.39	11.4	-2.02
Cn1cccc1CN1CCC2(CCCN(C(=O)c3cnccn3)C2)C1 (configuration not stated)	0.875	7.79	-0.756	-13.7	-10.8	11	14.4	29.7	-2.12	-1.28	-9.31
Cc1cnccc1CN1C[C@@H](O)[C@H](Oc2cccc(F)c2)C1	-3.16	1.35	10	2.32	3.36	0.696	4.37	16.3	0	1.3	-22.9
Cc1nc(CN2CCCC2c2c(C)nn(C)c2Cl)no1 (configuration not stated)	-2.73	5.26	-8.02	-3	-2.33	-3.24	-9.22	-11.3	3.45	-1.24	6.8
c1cncc(OCc2nnn3c2CN(Cc2ccsc2)CCC3)c1	-3.57	2.67	-0.385	1.61	7.72	-48.2	6.84	1.38	-3.12	-5	-5.39
Cc1ccc(C(=O)NCCCNS(C)(=O)=O)cc1-n1cccc1	-3.12	13.2	12.3	-1.07	3.99	9.47	15.2	9.99	6.38	10.4	-5.78
